Screens as filed in PubChem.
The entries come from a sample that favours hits as a whole.
mHTT CaM bind: mHTT-calmodulin interaction abrogation; AlphaScreen His-mHTT/GST-CaM binding, luminescence; inhibition, % at 15 µM; 190,000 compounds, 3.6% hits; AID 1671202
Pf apPOL inh: Pf-apPOL DNA polymerase inhibition | inhibition, % at 10 µM | Recombinant Pf-apPOL, molecular beacon fluorescence, 1.5 h | 210,000 compounds, 0.25% hits | AID 1794808
Numbers stand for hits; 0 = inactive; - = no result given. Rule as the data show it: active = inhibition above about 50%; inactive = the rest.

SMILES	mHTT CaM bind	Pf apPOL inh
COc1ccc(-c2csc(N)n2)cc1OC	0	0
CC(=O)Nc1ccc(OCC(O)Cn2c3ccccc3c3ccccc32)cc1 (centres undefined)	0	0
O=C1C(=O)N(Cc2ccc(F)cc2)c2ccccc21	0	0
Cn1c(=O)c2c(-c3ccccc3)n(-c3ccccc3)cc2n(C)c1=O	0	0
COc1cccc(CN2Cc3cccc4c3[C@H](C=CC4)CC2=O)c1	100	0
CN(C)c1ccc(NC(=O)c2ccncc2)cc1	70.4	0
CC(=O)c1ccc(-c2ccc([C@H]3[C@@H]4C=CCC[C@@]4(C)C(=O)N3Cc3ccccc3)c(F)c2)cc1	0	0
Cc1ccc(C(=O)N2CCC(c3ccn4ncc(C(=O)N5CCC(C)CC5)c4c3)CC2)cc1	0	0
N#CC1=C(N)OC2=C(CC/C2=C\c2ccccc2)C1c1ccccc1 (centres undefined)	90	0
COc1cc(N=c2oc3c(O)cc(C(C)(C)C)cc3cc2C(N)=O)cc(OC)c1	56	0
CN1C(=O)/C(=N\OC(=O)c2ccccc2Br)c2ccccc21	0	0
O=C(CNCCO)Nc1sc2c(c1C(=O)Nc1ccc(Br)cc1)CCC2	66.4	0
COc1ccc(NC(=O)c2cc3c(CO)cnc(C)c3oc2=Nc2ccc(C)c(C)c2)c(OC)c1	0	0
Cc1ccc(N2CN=c3s/c(=C\c4cccc([N+](=O)[O-])c4)c(=O)n3C2)cc1	0	0
COc1ccc(C2CC(c3ccc(F)cc3)=NN2C(=O)CN2CCCCC2)cc1 (centres undefined)	0	0
[N-]=[N+]=N[C@@H](CCN1CC[C@H](NC(=O)OCc2ccccc2)CCC1=O)c1ccccc1	0	0
Cc1ccc(C2=NN(C(=O)CN3CCC(C(N)=O)CC3)C(c3ccccc3)C2)c(C)c1 (centres undefined)	56	0
COC(=O)c1c(C)oc2ccc(OC(=O)C(C)(C)C)cc12	0	0
COc1ccc(Cn2c(Oc3ccccc3)nc3c2c(=O)n(C)c(=O)n3C)cc1	0	0
CCOc1ccc(S(=O)(=O)Nc2c(C)n(C)n(-c3ccccc3)c2=O)c2cccnc12	0	0
Cc1c(Cl)cccc1NC(=O)C(C)C	0	0
Cc1onc(-c2ccccc2Cl)c1C(=O)NCc1ccc2c(c1)OCO2	0	0
Cc1ccc(CC(=O)Nc2nnc(C3CC(=O)N(c4ccccc4)C3)o2)cc1 (centres undefined)	0	0
O=S(=O)(Nc1ccc(F)cc1F)c1ccc2[nH]c3c(c2c1)CCCC3	91	0
O=C(Cc1ccc(F)cc1)N1CCCc2ccccc21	0	0
SMILES	mHTT CaM bind	Pf apPOL inh
O=C(CSc1nc2sc3c(c2c(=O)[nH]1)CCCC3)NCc1ccco1	0	0
Cc1ccccc1CNC(=O)C1(C)CCCN(S(=O)(=O)c2ccccc2Cl)C1 (centres undefined)	0	0
COc1cc(/C=C2/C(=O)N(c3cccc(Br)c3)N=C2C)cc(OC)c1O	88.0	0
CCOC(=O)CCSCC(=O)N1N=C(c2cccs2)CC1c1ccc(C)cc1 (centres undefined)	51.5	0
OC/C=C/C=C/c1ccc(F)cc1	72.0	0
O=C1OCCN1C(=O)[C@H]1[C@H](c2ccc(F)cc2)C(c2ccccc2)=NN1c1ccccc1	0	0
Cc1ccc(C2CCCN2C(=O)Cc2ccc(Cl)cc2)cc1 (centres undefined)	57.8	0
CNC(=O)c1cc(C)nc2ccc(C)cc12	0	84
COc1ccc(C2=NOC(C(=O)Nc3cc(C)ccc3O)C2)cc1OC (centres undefined)	0	0
O=c1[nH]c2ccc(N=Cc3cc(Br)cc(Br)c3O)cc2[nH]1	61.0	0
Cc1nc2ccccn2c1-c1csc(NCc2ccccc2)n1	0	0
CCc1cc(=O)[nH]c(-n2nc(C)cc2NC(=O)c2c(-c3ccccc3Cl)noc2C)n1	0	0
CCc1ccc(C(=O)N2CCC(n3c(-c4ccco4)nc4cccnc43)C2)cc1 (centres undefined)	76	0
Cn1cc(C(=O)N2CCN(C(=O)c3cccs3)CC2)c2nn(-c3ccccc3)c(=O)c-2c1	0	0
N#CCCn1c2c(c3ccccc31)CCCC2	0	0
Cc1cc2c(cc1[N+](=O)[O-])OCCO2	-	0
O=C(Nc1ccc2c(c1)OCCO2)N1CCC2(CC1)Nc1ccccc1-n1cccc12	62.4	0
COc1ccc(C(=O)Nc2c3c(nn2-c2ccc([N+](=O)[O-])cc2)CSC3)cc1	0	0
O=C(Cn1c2c(c3ccccc31)CCC2)Nc1cc(F)ccc1F	76	0
CN(C)c1ccc(C(CNC(=O)c2ccccc2[N+](=O)[O-])N2CCc3ccccc3C2)cc1 (centres undefined)	66	0
CC(Nc1cc(N2CCN(C(=O)c3ccco3)CC2)ccc1[N+](=O)[O-])c1ccccc1 (centres undefined)	56.4	0
COC(=O)c1nc(N)n[nH]1	0	-
CCN(CC)CCCn1c(N)c(C#N)c2nc(C#N)c(C#N)nc21	0	0
